From publication PMC7862700, “An all-to-all approach to the identification of sequence-specific readers for epigenetic DNA modifications on cytosine” come the findings set out here.

Holding throughout (assay): DAPPL (digital affinity profiling via proximity ligation, sequencing); 10 mM Tris-HCl pH 7.5, 50 mM NaCl, 1 mM DTT, 4% glycerol, room temperature, 30 min; GST-TFs on glutathione beads, 16-mer random dsDNA library, 0.1% formaldehyde crosslink after washing; high values mean tight binding
What all share (conditions): protein: recombinant; tags: N-terminal GST; dsDNA, one strand shown

One assay has as its target T1, FLI1 (Homo sapiens, UniProt Q01543 1-452).
T1 sequence: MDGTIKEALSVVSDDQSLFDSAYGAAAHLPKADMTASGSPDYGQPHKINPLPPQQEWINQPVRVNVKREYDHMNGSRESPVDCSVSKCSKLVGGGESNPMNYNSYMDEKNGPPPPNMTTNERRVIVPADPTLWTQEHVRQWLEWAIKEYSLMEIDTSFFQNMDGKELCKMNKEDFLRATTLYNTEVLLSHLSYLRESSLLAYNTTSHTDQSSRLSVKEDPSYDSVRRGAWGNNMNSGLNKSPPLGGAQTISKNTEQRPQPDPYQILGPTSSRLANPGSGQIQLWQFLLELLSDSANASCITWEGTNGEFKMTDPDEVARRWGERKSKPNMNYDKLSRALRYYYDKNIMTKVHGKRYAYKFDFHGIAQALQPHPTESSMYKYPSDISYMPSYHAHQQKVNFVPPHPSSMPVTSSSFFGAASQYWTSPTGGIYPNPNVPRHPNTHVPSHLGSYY
In a few lines:
(§1)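 Human transcription factors were made in yeast as GST fusions, captured on glutathione beads and barcoded with DNA. With a tag-only sample included, the pool was incubated with 200 nmole of a random double-stranded 16-mer DNA library in Tris/NaCl/DTT/glycerol buffer at room temperature for 30 min, then crosslinked with 0.1% formaldehyde after washing, ligated by proximity, amplified and sequenced. For binding signal, each hexamer's read frequency for a factor is divided by its frequency for the tag-only sample.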

The target in the next assay is T2, ELK1 (Homo sapiens, UniProt P19419 1-428).
T2 sequence: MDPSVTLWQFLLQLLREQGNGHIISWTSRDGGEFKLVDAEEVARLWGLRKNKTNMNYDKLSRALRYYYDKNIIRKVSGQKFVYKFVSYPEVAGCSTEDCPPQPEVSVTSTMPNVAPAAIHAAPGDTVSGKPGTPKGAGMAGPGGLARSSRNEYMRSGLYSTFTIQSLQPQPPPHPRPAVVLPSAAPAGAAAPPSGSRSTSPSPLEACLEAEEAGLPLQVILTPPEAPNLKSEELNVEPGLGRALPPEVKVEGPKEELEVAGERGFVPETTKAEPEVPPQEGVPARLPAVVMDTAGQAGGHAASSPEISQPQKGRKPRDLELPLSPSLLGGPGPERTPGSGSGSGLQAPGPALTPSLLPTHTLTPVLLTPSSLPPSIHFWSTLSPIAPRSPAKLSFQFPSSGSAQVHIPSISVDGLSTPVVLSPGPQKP
The essentials:
as §1

The target of the next assay is T3, GABPA (Homo sapiens, UniProt Q06546 1-454).
T3 sequence: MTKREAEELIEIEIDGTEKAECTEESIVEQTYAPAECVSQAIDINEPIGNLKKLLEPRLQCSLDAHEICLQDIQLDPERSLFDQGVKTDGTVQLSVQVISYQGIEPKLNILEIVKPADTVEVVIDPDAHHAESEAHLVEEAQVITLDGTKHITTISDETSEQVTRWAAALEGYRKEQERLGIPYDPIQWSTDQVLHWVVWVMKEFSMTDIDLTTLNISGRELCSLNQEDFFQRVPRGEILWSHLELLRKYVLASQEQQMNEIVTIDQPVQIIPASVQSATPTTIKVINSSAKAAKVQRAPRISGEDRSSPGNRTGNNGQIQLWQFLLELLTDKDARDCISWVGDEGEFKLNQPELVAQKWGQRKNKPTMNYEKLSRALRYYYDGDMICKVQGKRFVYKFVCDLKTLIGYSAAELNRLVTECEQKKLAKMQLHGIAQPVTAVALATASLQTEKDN
In a few lines:
as §1

In a further assay the target is T4, ERG (Homo sapiens, UniProt P11308 1-479).
T4 sequence: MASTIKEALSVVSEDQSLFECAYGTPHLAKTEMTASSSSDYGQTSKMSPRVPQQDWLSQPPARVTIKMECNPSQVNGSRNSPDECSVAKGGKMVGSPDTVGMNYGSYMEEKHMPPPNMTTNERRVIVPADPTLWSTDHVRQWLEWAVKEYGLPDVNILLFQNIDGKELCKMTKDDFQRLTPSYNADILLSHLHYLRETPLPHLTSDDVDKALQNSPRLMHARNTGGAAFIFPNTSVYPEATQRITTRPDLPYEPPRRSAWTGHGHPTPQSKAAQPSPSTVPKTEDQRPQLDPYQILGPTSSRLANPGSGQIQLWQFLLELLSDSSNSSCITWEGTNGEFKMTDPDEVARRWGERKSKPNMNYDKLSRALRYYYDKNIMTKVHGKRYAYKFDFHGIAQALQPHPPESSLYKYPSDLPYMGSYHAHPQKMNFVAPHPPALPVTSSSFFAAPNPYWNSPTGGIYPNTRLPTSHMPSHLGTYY
The essentials: as §1

The target of a further assay is ELF1 (Homo sapiens, UniProt P32519 1-619). In a few lines:
as §1

The target of the next assay is SPI1 (Homo sapiens, UniProt P17947 1-270). In a few lines:
as §1

The target in the next assay is SPIB (Homo sapiens, UniProt Q01892 1-262). The essentials:
as §1

In another assay the target is T5, ELK3 (Homo sapiens, UniProt P41970 1-407).
T5 sequence: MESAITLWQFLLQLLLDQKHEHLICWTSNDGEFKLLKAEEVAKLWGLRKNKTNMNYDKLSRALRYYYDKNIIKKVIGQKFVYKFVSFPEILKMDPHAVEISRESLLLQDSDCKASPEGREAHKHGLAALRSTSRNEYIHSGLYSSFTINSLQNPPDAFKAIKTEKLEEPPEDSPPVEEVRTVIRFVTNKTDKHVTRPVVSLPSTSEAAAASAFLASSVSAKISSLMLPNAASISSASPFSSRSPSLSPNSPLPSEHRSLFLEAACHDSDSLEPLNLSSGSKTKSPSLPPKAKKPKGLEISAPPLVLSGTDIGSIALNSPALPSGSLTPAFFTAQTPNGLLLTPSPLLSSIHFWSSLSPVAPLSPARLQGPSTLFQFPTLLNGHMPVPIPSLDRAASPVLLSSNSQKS
The essentials:
as §1

The target in another assay is T6, FEV (Homo sapiens, UniProt Q99581 1-238).
T6 sequence: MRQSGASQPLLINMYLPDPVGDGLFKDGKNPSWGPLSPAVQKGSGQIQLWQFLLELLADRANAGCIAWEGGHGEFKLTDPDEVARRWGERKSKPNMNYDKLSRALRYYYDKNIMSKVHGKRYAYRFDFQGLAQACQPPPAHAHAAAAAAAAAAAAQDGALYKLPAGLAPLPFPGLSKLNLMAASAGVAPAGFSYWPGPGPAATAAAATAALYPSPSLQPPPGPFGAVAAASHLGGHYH
The essentials:
as §1

The next assay has as its target ETV5 (Homo sapiens, UniProt P41161 1-510). In a few lines: as §1
The next assay concerns the target T7, SPIC (Homo sapiens, UniProt Q8N5J4 1-248).
T7 sequence: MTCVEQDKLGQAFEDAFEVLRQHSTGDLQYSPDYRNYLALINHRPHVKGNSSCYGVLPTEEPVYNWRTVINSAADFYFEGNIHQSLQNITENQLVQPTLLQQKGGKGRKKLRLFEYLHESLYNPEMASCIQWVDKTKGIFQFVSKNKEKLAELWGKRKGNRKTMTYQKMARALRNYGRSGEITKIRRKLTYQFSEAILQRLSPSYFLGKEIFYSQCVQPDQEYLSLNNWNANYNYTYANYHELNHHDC
In a few lines:
as §1

Another assay addresses ELF4 (Homo sapiens, UniProt Q99607 1-663). In a few lines: as §1
In a further assay the target is T8, ELK4 (Homo sapiens, UniProt P28324-2 1-405).
T8 sequence: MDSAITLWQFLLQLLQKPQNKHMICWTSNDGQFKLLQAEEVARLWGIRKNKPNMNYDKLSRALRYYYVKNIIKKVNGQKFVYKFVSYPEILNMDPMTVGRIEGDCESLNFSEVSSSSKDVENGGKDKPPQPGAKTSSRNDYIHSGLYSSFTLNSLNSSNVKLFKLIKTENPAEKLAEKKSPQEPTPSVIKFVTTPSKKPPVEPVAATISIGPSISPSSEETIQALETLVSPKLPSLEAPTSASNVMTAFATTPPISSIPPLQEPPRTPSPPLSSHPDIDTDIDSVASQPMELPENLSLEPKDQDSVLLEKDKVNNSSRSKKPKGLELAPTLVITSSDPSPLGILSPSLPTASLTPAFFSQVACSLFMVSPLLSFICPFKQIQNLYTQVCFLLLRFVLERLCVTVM
In a few lines: as §1

A further assay has as its target T9, ETV2 (Homo sapiens, UniProt O00321 1-342).
T9 sequence: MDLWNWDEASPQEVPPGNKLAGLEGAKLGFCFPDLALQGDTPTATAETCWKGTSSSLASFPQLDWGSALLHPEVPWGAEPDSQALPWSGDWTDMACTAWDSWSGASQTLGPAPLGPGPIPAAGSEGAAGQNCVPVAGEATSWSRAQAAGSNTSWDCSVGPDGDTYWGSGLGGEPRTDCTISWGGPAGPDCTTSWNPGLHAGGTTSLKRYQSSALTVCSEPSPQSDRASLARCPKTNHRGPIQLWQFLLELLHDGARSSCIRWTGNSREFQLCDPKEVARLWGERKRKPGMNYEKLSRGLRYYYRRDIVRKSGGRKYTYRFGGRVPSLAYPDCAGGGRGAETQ
The essentials: as §1

The target in the next assay is ETV1 (Homo sapiens, UniProt P50549 1-477). The essentials:
as §1

A further assay concerns the target T10, EHF (Homo sapiens, UniProt Q9NZC4 1-300).
T10 sequence: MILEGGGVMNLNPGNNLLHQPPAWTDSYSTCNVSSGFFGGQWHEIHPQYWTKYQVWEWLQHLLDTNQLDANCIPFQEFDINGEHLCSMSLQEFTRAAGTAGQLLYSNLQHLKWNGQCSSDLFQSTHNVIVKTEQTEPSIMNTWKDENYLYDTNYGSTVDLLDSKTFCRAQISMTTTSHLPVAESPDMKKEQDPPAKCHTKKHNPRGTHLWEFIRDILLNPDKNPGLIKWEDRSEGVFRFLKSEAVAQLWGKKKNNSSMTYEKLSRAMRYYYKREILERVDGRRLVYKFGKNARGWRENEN
In a few lines: as §1

A further assay deals with CRX (Homo sapiens, UniProt O43186 1-299). The essentials:
as §1

ELF4, sequence (Q99607 whole entry): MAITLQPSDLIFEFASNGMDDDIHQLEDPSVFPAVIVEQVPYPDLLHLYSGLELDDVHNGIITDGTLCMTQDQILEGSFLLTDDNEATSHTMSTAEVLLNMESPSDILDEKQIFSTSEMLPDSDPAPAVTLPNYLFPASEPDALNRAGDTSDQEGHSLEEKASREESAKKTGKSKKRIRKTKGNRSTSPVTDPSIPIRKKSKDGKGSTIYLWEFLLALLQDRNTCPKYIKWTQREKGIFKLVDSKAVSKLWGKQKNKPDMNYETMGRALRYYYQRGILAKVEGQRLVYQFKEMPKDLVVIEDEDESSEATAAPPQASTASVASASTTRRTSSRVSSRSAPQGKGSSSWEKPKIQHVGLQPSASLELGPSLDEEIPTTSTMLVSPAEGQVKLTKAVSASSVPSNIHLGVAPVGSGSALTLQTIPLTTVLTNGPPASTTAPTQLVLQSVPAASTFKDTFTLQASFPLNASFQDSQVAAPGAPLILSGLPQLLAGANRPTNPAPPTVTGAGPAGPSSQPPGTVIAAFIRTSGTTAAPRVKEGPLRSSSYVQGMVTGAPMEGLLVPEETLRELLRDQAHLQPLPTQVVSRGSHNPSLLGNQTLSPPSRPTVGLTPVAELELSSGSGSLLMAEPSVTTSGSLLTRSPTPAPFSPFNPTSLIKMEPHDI
SPIB, sequence (Q01892 whole entry): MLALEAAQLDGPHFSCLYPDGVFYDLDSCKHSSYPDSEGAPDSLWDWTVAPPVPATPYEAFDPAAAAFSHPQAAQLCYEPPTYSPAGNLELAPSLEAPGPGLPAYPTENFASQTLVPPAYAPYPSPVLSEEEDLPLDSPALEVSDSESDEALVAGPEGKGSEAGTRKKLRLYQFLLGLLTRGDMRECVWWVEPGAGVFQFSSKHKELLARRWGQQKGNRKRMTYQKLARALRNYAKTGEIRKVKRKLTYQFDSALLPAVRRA
ELF1, sequence (P32519 whole entry): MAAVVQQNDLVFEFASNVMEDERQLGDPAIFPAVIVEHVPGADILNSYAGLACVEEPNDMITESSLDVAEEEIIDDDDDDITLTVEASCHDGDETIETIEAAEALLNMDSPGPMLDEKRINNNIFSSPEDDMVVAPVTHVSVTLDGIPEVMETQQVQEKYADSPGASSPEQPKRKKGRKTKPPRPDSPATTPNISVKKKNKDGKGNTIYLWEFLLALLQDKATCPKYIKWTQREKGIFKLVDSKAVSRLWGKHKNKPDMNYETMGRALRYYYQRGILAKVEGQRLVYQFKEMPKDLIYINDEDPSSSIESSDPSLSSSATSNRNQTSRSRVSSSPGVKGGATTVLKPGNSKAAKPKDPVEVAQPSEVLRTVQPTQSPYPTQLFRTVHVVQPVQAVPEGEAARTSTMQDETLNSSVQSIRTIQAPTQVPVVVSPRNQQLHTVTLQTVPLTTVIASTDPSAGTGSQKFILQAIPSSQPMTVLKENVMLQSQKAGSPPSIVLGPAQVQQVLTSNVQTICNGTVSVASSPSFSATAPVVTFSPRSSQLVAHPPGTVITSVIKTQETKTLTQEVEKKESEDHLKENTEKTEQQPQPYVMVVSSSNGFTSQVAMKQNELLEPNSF
ETV5, sequence (P41161 whole entry): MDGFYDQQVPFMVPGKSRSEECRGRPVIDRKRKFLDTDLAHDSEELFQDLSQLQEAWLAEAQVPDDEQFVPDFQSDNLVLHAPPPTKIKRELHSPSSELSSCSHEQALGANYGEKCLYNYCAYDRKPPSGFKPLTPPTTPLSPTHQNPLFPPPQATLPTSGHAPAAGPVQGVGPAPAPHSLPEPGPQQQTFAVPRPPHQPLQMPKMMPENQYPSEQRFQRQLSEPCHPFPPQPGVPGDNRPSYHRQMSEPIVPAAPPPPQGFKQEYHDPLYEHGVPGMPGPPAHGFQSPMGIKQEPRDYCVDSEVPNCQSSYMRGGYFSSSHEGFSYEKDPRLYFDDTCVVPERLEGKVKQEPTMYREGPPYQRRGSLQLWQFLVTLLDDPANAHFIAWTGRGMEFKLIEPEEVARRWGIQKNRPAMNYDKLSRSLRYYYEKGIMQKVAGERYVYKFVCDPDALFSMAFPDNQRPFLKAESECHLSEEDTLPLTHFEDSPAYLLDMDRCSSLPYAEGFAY
ETV1, sequence (P50549 whole entry): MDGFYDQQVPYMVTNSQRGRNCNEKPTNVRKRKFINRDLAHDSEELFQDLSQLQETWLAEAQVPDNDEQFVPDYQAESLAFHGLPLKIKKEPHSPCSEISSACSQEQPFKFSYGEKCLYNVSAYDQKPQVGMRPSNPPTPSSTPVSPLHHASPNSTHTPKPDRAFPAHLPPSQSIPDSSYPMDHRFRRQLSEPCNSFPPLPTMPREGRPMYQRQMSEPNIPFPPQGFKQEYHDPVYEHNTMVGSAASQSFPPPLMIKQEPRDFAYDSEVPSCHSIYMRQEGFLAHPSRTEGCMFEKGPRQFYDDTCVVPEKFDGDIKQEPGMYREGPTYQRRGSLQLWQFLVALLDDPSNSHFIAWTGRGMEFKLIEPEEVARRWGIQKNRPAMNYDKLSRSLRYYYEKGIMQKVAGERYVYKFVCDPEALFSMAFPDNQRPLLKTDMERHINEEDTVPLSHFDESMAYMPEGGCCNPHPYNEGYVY
CRX, sequence (O43186 whole entry): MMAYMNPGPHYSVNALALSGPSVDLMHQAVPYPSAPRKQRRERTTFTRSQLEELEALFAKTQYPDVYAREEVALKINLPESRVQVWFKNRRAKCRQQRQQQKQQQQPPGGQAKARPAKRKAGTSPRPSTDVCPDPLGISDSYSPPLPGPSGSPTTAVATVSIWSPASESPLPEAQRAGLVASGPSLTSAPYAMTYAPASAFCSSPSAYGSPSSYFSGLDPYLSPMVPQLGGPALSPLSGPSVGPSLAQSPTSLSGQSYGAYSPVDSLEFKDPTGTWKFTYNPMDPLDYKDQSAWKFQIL

As for ACCCTG, the binding signal in the assay with FLI1 is 1.05 fold enrichment (6-mer frequency, TF over GST control); in the assay with ELK1, 1.09 fold enrichment (6-mer frequency, TF over GST control); with GABPA, 1.06 fold enrichment (6-mer frequency, TF over GST control); in the assay with ERG, 1.05 fold enrichment (6-mer frequency, TF over GST control); with ELF1, 1.13 fold enrichment (6-mer frequency, TF over GST control); with SPI1, 1.05 fold enrichment (6-mer frequency, TF over GST control). Also, the binding signal with SPIB is 1.09 fold enrichment (6-mer frequency, TF over GST control); with ELK3, 1.24 fold enrichment (6-mer frequency, TF over GST control); with FEV, 1.02 fold enrichment (6-mer frequency, TF over GST control); in the assay with ETV5, 1.01 fold enrichment (6-mer frequency, TF over GST control); in the assay with SPIC, 1.1 fold enrichment (6-mer frequency, TF over GST control); in the assay with ELF4, 1.16 fold enrichment (6-mer frequency, TF over GST control). In addition, the binding signal with ELK4 is 1.18 fold enrichment (6-mer frequency, TF over GST control); in the assay with ETV2, 1.05 fold enrichment (6-mer frequency, TF over GST control); in the assay with ETV1 it was 1.09 fold enrichment (6-mer frequency, TF over GST control).
Take TGCCTA: the binding signal with FLI1 is 1.02 fold enrichment (6-mer frequency, TF over GST control); with ELK1 it was 1.12 fold enrichment (6-mer frequency, TF over GST control); in the assay with GABPA, 1.01 fold enrichment (6-mer frequency, TF over GST control); in the assay with ELF1 it was 1.11 fold enrichment (6-mer frequency, TF over GST control); with EHF, 1.09 fold enrichment (6-mer frequency, TF over GST control); with SPI1 it was 1.04 fold enrichment (6-mer frequency, TF over GST control). Moreover, the binding signal with SPIB is 1.07 fold enrichment (6-mer frequency, TF over GST control); with FEV, 1.05 fold enrichment (6-mer frequency, TF over GST control); with ETV5, 1 fold enrichment (6-mer frequency, TF over GST control); with SPIC it was 1.18 fold enrichment (6-mer frequency, TF over GST control); with ELF4, 1.09 fold enrichment (6-mer frequency, TF over GST control); with ELK4, 1.24 fold enrichment (6-mer frequency, TF over GST control). Moreover, the binding signal was 1.17 fold enrichment (6-mer frequency, TF over GST control) with ETV2 and 1.08 fold enrichment (6-mer frequency, TF over GST control) with CRX.
